In PubChem BioAssay AID1159580 (chemical genetic matrix, 2015):
The campaign covered roughly 5,500 compounds. About 2,000 (36%) were called active. About 18% were inconclusive and are not listed. No stated cut-off is given here; in the data, active means normalized growth mostly below about 0.91 (no sharp cut-off); inconclusive means no clear call, values can overlap the other calls; inactive means mostly above about 0.92. Some of the results follow.

Experiment: chemical genetic growth profiling, strain panel (AID 1159580);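 further: tested at 20 µM; growth read once vehicle control cultures reached saturation at 30 °C; 1 = growth at the plate median or of vehicle wells; lower values mean less growth of the strain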
Conditions: growth OD

Measured: normalized growth

COC(=O)CC1C2(C)CC34OC5(C)OC6(C7/C(=C(/O)C(C)C)C(=O)OC(c8ccoc8)C7(C)C(OC(=O)C(C)C)C(OC)C6(O5)C13C)C(OC)C4(OC)C2OC(C)=O (stereo not drawn)
inactive: S. cerevisiae deletion strains, locus YAL013W, strain DEP1, hits give low values 0.997 | S. cerevisiae deletion strains, locus YBR021W, strain FUR4, hits give low values 1.02 | S. cerevisiae deletion strains, locus YBR229C, strain ROT2, hits give low values 1 | S. cerevisiae deletion strains, locus YCL029C, strain bik1, hits give low values 0.99 | S. cerevisiae deletion strains, locus YDL035C, strain GPR1, hits give low values 1.02 | S. cerevisiae deletion strains, locus YDL074C, strain BRE1, hits give low values 1.01 | S. cerevisiae deletion strains, locus YDL101C, strain DUN1, hits give low values 1.01 | S. cerevisiae deletion strains, locus YDL134C, strain PPH21, hits give low values 1.01 | S. cerevisiae deletion strains, locus YDL185W, strain tfp1, hits give low values 0.991 | S. cerevisiae deletion strains, locus YDL192W, strain arf1, hits give low values 0.994 | S. cerevisiae deletion strains, locus YDR101C, strain arx1, hits give low values 0.991 | S. cerevisiae deletion strains, locus YDR162C, strain NBP2, hits give low values 1.01 | S. cerevisiae deletion strains, locus YDR318W, strain mcm21, hits give low values 0.988 | S. cerevisiae deletion strains, locus YDR388W, hits give low values 0.995 | S. cerevisiae deletion strains, locus YDR502C, strain sam2, hits give low values 0.988 | S. cerevisiae deletion strains, locus YEL061C, strain CIN8, hits give low values 0.994 | S. cerevisiae deletion strains, locus YER110C, hits give low values 0.988 | S. cerevisiae deletion strains, locus YER155C, strain BEM2, hits give low values 1 | S. cerevisiae deletion strains, locus YER167W, strain BCK2, hits give low values 1.02 | S. cerevisiae deletion strains, locus YGL078C, strain dbp3, hits give low values 0.979 | S. cerevisiae deletion strains, locus YGL086W, strain mad1, hits give low values 0.975 | S. cerevisiae deletion strains, locus YGL248W, strain PDE1, hits give low values 1.01 | S. cerevisiae deletion strains, locus YGR078C, strain PAC10, hits give low values 1.02 | S. cerevisiae deletion strains, locus YGR135W, strain pre9, hits give low values 0.987 | S. cerevisiae deletion strains, locus YGR229C, strain SMI1, hits give low values 1 | S. cerevisiae deletion strains, locus YGR252W, strain gcn5, hits give low values 0.937 | S. cerevisiae deletion strains, locus YHR030C, strain SLT2, hits give low values 1.01 | S. cerevisiae deletion strains, locus YHR079C, strain IRE1 (second series), hits give low values 0.985 | S. cerevisiae deletion strains, locus YHR094C, strain hxt1, hits give low values 0.989 | S. cerevisiae deletion strains, locus YHR129C, strain ARP1, hits give low values 1.01 | S. cerevisiae deletion strains, locus YHR200W, strain rpn10, hits give low values 0.99 | S. cerevisiae deletion strains, locus YIL066C, strain RNR3, hits give low values 1.03 | S. cerevisiae deletion strains, locus YIL073C, strain SPO22, hits give low values 1.03 | S. cerevisiae deletion strains, locus YIL125W, strain kgd1, hits give low values 0.991 | S. cerevisiae deletion strains, locus YIR030C, strain dcg1, hits give low values 0.996 | S. cerevisiae deletion strains, locus YJL095W, strain BCK1, hits give low values 1.03 | S. cerevisiae deletion strains, locus YJL134W, strain LCB3, hits give low values 1.01 | S. cerevisiae deletion strains, locus YJL168C, strain set2, hits give low values 0.986 | S. cerevisiae deletion strains, locus YJL187C, strain SWE1 (second series), hits give low values 1.01 | S. cerevisiae deletion strains, locus YJR043C, strain POL32, hits give low values 1.01 | S. cerevisiae deletion strains, locus YJR075W, strain HOC1, hits give low values 1.01 | S. cerevisiae deletion strains, locus YKL009W, strain mrt4, hits give low values 0.984 | S. cerevisiae deletion strains, locus YKL068W, hits give low values 1 | S. cerevisiae deletion strains, locus YKL085W, strain MDH1 (second series), hits give low values 1 | S. cerevisiae deletion strains, locus YKL085W, strain MDH1, hits give low values 1 | S. cerevisiae deletion strains, locus YKR001C, strain vps1, hits give low values 0.988 | S. cerevisiae deletion strains, locus YLR039C, strain RIC1, hits give low values 1.04 | S. cerevisiae deletion strains, locus YLR058C, strain SHM2, hits give low values 1.01 | S. cerevisiae deletion strains, locus YLR102C, strain apc9, hits give low values 0.988 | S. cerevisiae deletion strains, locus YLR262C, strain YPT6, hits give low values 1.05 | S. cerevisiae deletion strains, locus YLR268W, strain sec22, hits give low values 0.989 | S. cerevisiae deletion strains, locus YLR330W, strain CHS5, hits give low values 1.01 | S. cerevisiae deletion strains, locus YLR342W, strain FKS1 (second series), hits give low values 0.999 | S. cerevisiae deletion strains, locus YLR371W, strain rom2, hits give low values 0.983 | S. cerevisiae deletion strains, locus YLR418C, strain cdc73, hits give low values 1.01 | S. cerevisiae deletion strains, locus YML016C, strain PPZ1, hits give low values 1 | S. cerevisiae deletion strains, locus YML032C, strain rad52, hits give low values 0.985 | S. cerevisiae deletion strains, locus YML124C, strain tub3, hits give low values 0.99 | S. cerevisiae deletion strains, locus YMR078C, strain ctf18, hits give low values 0.994 | S. cerevisiae deletion strains, locus YMR223W, strain ubp8, hits give low values 0.994 | S. cerevisiae deletion strains, locus YMR307W, strain GAS1, hits give low values 1.05 | S. cerevisiae deletion strains, locus YNL067W, strain RPL9B, hits give low values 1 | S. cerevisiae deletion strains, locus YNL233W, strain BNI4, hits give low values 1.04 | S. cerevisiae deletion strains, locus YNL250W, strain rad50, hits give low values 1.02 | S. cerevisiae deletion strains, locus YNL271C, strain bni1, hits give low values 0.992 | S. cerevisiae deletion strains, locus YNL298W, strain CLA4, hits give low values 0.987 | S. cerevisiae deletion strains, locus YNL307C, strain MCK1, hits give low values 0.996 | S. cerevisiae deletion strains, locus YNL322C, strain KRE1, hits give low values 1 | S. cerevisiae deletion strains, locus YNR052C, strain pop2, hits give low values 0.977 | S. cerevisiae deletion strains, locus YOL012C, strain htz1 0.95 | S. cerevisiae deletion strains, locus YOL147C, strain pex11, hits give low values 0.984 | S. cerevisiae deletion strains, locus YOR061W, strain CKA2, hits give low values 1.01 | S. cerevisiae deletion strains, locus YOR069W, strain VPS5, hits give low values 1.01 | S. cerevisiae deletion strains, locus YOR136W, strain idh2, hits give low values 0.991 | S. cerevisiae deletion strains, locus YOR144C, strain elg1, hits give low values 0.989 | S. cerevisiae deletion strains, locus YOR184W, strain ser1, hits give low values 0.976 | S. cerevisiae deletion strains, locus YOR316C, strain cot1, hits give low values 0.992 | S. cerevisiae deletion strains, locus YPR119W, strain clb2, hits give low values 0.982 | S. cerevisiae deletion strains, locus YPR141C, strain kar3, hits give low values 0.998 | S. cerevisiae deletion strains, locus YPR163C, strain tif3, hits give low values 0.999 | S. cerevisiae deletion strains, locus YPR167C, strain met16, hits give low values 0.99 | S. cerevisiae deletion strains, strain wtn01, hits give low values 0.974 | S. cerevisiae strains, strain wild type, hits give low values 1.01
